# Values without a mark were called inactive. Calls of active or inactive are those of the source. Calls follow the shape of the full dose curve.
# Assay: G protein-coupled receptor (GPCR) small molecule agonists, calcium flux assay: HEK293 wild type cell line counter screen (AID 1920065)
# Conditions: HEK293 WT calcium flux, fluorescence, agonist mode; series mostly up to 57.6 µM; activation: at the top concentration
# Text: U.S. Tox21 Program National Center for Advancing Translational Sciences [NCATS] Division of Preclinical Innovation [DPI] U.S. Environmental Protection Agency [EPA] National Institutes of Environmental Health Sciences [NIEHS] National Toxicology Program [NTP] U.S. Food and Drug Administration [FDA] Assay overview: The increased intracellular calcium release that occurred upon G protein-coupled receptor (GPCR) activation led to the frequent use of calcium flux assays to detect GPCR activation. For the purpose of studying and screening compounds that may activate GPCR, receptor-overexpressing models were typically generated using Hek293 wild-type (WT) cells. In order to eliminate the compounds that may have induced calcium release for non-specific activation, a counter-assay utilizing calcium flux on Hek293 WT cells was performed. The data were formulated in order to serve as a control for any calcium flux detection utilizing Hek293 cells with either GPCR overexpression or gene modification. The procurement of Hek293 WT cells from ATCC. Fluorescence intensity can be utilized to determine the activation of the compound in a calcium flux assay. As a counter control, this cell line was utilized to screen the Tox21 10K compound library.
# Assay Protocol Summary: Hek293 cells were dispensed at 1500cells/4uL/well in 1536-well black wall/clear bottom plates using a multidrop dispenser. After the assay plates were incubated at a 37 C/5% CO2 incubator for 18 hours, 4 uL of Calcium Dye Solution was added to each well. The plates were incubated at 37 C for 1 hour. For agonist mode, 23 nL of compounds dissolved in DMSO, positive control (ATP) or DMSO only was transferred to the assay plate by a pin tool station. The fluorescence intensity in the plates was measured using FDSS 7000EX kinetic plate reader with a filter set of Ex/Em=480/540 for 3 min at 1 sec intervals. Each test compound was measured at 15 concentrations and in triplicates.
# % is scaled to controls: 0 for no effect and ±100 for the full control effect.
SMILES,activation,Potency
N#CCCC(Br)(C#N)CBr (stereo not given),4.26%,–
CCOc1ccc(C(C)(C)COCc2cccc(Oc3ccccc3)c2)cc1,0.413%,–
O=NN1CCNCC1,0.143%,–
CC(C)(C)c1ccc(CSc2cnn(C(C)(C)C)c(=O)c2Cl)cc1,1.07%,–
Cc1cc(C(C)(C)c2ccc(O)c(C)c2)ccc1O,-1.74%,–
COc1ccc([N+](=O)[O-])cc1O,0.51% [at 26.5 µM],–
C[N+]1(C)[C@@H]2CC[C@H]1CC(OC(=O)C(CO)c1ccccc1)C2 (stereo not given in full),-0.0009% [at 26.5 µM],–
CC[C@@H](CO)NC(=O)[C@@H]1C=C2c3cccc4[nH]cc(c34)C[C@H]2N(C)C1,2.1% [at 26.5 µM],–
N#Cc1c2ccccc2cc2ccccc12,-0.23%,–
CC(C)(C)NCC(O)c1cc(Cl)c(N)c(C(F)(F)F)c1 (stereo not given),0.381% [at 26.5 µM],–
O=C1Nc2ccc(Cl)cc2C(c2ccccc2)=NC1O (stereo not given),–,inactive
CCOC(=O)/C=C(C)/C=C/C[C@@H](C)CCCC(C)C,2.15%,–
O=S(=O)(Cl)c1ccccc1,-1.01%,–
CCC1(c2cccc(O)c2)CCCCN(C)C1 (stereo not given),-0.121% [at 26.5 µM],–
CCCCOP(=O)(O)OCCCC,0.241%,–
O=CC(Br)(Br)Br,-0.14%,–
C[CH2][Hg][N]1C(=O)C2C(C1=O)C1(Cl)C(Cl)=C(Cl)C2(Cl)C1(Cl)Cl (stereo not given),-0.0279% [at 11.8 µM],–
O=Cc1ccc2c(c1)OCO2,0.524%,–
CN(C)c1ccc(N)cc1,-0.21%,–
CNN,-0.599%,–

SMILES,activation,Potency
Cc1c(F)c(F)c(COC(=O)C2C(/C=C(\Cl)C(F)(F)F)C2(C)C)c(F)c1F (stereo not given),-0.252%,–
[Cl-].[Cl-].[Sn+2],0.251%,–
O=C(N[C@H]1N=C(c2ccccc2F)c2cccc3c2N(CC3)C1=O)c1cc2ccccc2[nH]1,-0.301% [at 26.5 µM],–
CC(C)C1CCC(Cc2ccc(Cl)cc2)C1(O)Cn1cncn1 (stereo not given),12.7%,–
COC(=O)c1ccccc1S(=O)(=O)NC(=O)N(C)c1nc(C)nc(OC)n1,0.0249%,–
OCC(c1ccc(Cl)cc1)c1ccc(Cl)cc1,-0.245%,–
Oc1c(Cl)cccc1Cl,-0.0026%,–
CC(Oc1cccc(Cl)c1)C(=O)O (stereo not given),-0.867%,–
BrC(Br)C(Br)(Br)Br,-0.954%,–
CO/N=C(\C(=O)OC)c1ccccc1CO/N=C(\C)c1cccc(C(F)(F)F)c1,-1.21%,–
CCCCCCCCCCCCCCC(Br)C(=O)O (stereo not given),-0.304%,–
CCCSP(=S)(OCC)Oc1ccc(Cl)cc1Cl (stereo not given),-0.515%,–
N#CC(CCc1ccc(Cl)cc1)(Cn1cncn1)c1ccccc1 (stereo not given),14.1%,–
ClC(Cl)(Cl)Cl,0.47%,–
CCOP(=S)(OCC)Oc1ncn(-c2ccccc2)n1,-1.36%,–
CCC(=O)C(CCN(C)C)(c1ccccc1)c1ccccc1,0.493% [at 26.5 µM],–
C=C1C[C@@H]2[C@H](CC[C@]3(C)C(=O)CC[C@@H]23)[C@@]2(C)C=CC(=O)C=C12,-0.122% [at 26.5 µM],–
Cc1ncc(C[n+]2csc(CCO)c2C)c(N)n1,0.117%,–
O=C(Cl)c1ccc(Cl)cc1,-0.876%,–
CCOP(=S)(OCC)Oc1cc(C)nc(N(CC)CC)n1,-0.725%,–

# — PubChem BioAssay (Tox21)
